Calls of active or inactive are those of the source. Unless noted, the rule behind the calls is not given here.
Tests used:
[1] = resazurin metabolic signal in HepG2 cells – cell-based, resazurin fluorescence, 24 h, PK04 Diversity Set, profiling panel (AID 1172); details: HepG2 viability, higher = more signal
[2] = budding yeast growth changes without added modifier – OD600, strain BY4716, 24 h, basal condition, primary screen (AID 1173); details: S. cerevisiae BY4716 growth, OD600, 24 h; higher = more signal, called active from +8 up or from −8 down
[3] = viability profiling in MM1S myeloma cells – cell-based, resazurin fluorescence, basal, 24 h, PK04 Diversity Set, profiling panel (AID 1174); details: higher = more signal, called active from +8 up or from −8 down;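 note: MM1S multiple myeloma cell line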
[4] = target: Dihydroorotate dehydrogenase (quinone), mitochondrial (Plasmodium falciparum (isolate 3D7)) (UniProt Q08210); assay: inhibition of P. falciparum DHODH – biochemical, C-terminal His tag, absorbance 600 nm, primary screen (AID 1175); details: PfDHODH enzyme, DCIP absorbance 600 nm; higher = more signal, called active from +8 up or from −8 down;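 note: recombinant parasite enzyme with a five histidine tag at its C terminus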
Dihydroorotate dehydrogenase (quinone), mitochondrial (Plasmodium falciparum (isolate 3D7)), sequence (Q08210 whole entry, looked up): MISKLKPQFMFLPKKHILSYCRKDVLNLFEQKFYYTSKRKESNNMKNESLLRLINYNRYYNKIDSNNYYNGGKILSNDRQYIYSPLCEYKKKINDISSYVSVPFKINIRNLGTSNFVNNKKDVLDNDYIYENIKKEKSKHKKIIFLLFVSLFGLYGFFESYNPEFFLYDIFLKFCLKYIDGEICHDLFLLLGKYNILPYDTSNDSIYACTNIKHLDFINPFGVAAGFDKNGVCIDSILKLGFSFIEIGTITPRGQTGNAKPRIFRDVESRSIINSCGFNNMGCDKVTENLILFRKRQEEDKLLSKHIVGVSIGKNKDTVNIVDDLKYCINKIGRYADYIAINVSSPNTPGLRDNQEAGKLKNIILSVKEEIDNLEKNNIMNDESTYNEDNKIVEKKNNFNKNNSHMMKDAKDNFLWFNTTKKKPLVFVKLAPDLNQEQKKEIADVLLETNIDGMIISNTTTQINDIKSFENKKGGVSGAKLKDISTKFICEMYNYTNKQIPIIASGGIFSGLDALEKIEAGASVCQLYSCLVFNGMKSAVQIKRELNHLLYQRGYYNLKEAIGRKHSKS

[5] = inhibition of PAO1 biofilm formation – strain PAO1, LB-PBS medium, absorbance 600 nm, primary screen (AID 1176); details: P. aeruginosa PAO1 growth/biofilm, A600, 12 h; higher = more signal
[6] = growth modulation of vineyard yeast isolate – strain RM11-1a, OD600, basal, 24 h, primary screen (AID 1177);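 note: cultures grown under basal conditions with no added stressor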; details: S. cerevisiae RM11-1a growth, OD600, 24 h; higher = more signal, called active from +8 up or from −8 down
[7] = growth of efflux-deficient E. coli DRC39 – strain DRC39, OD650, 24 h, E. coli filamentation inducers, primary screen (AID 1178);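 note: growth measured as culture turbidity by optical density at 650 nm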; details: E. coli DRC39 acrAB, higher = more signal, called active from +8 up or from −8 down
[8] = growth of efflux-deficient E. coli DRC39 – strain DRC39, OD650, 48 h, E. coli filamentation inducers, primary screen (AID 1179);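 note: screen aims at cell division blockers that make cells filament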; details: E. coli DRC39 delta-acrAB growth, higher = more signal, called active from +8 up or from −8 down
[9] = viability profiling in RPMI8226 myeloma cells – cell-based, resazurin fluorescence, basal, 24 h, PK04 Diversity Set, profiling panel (AID 1180); details: higher = more signal;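 note: RPMI8826 multiple myeloma cell line at 5000 cells per well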
[10] = target: E3 ubiquitin-protein ligase XIAP (Homo sapiens) (UniProt P98170); assay: small molecules binding XIAP protein – biophysical, small-molecule microarray, fluorescence 635 nm, primary screen (AID 1181); details: higher = more signal;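 note: score merges 667 nm emission and signal to noise over triplicate slides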
E3 ubiquitin-protein ligase XIAP (Homo sapiens), sequence (P98170 whole entry, looked up, the tested form may be a part): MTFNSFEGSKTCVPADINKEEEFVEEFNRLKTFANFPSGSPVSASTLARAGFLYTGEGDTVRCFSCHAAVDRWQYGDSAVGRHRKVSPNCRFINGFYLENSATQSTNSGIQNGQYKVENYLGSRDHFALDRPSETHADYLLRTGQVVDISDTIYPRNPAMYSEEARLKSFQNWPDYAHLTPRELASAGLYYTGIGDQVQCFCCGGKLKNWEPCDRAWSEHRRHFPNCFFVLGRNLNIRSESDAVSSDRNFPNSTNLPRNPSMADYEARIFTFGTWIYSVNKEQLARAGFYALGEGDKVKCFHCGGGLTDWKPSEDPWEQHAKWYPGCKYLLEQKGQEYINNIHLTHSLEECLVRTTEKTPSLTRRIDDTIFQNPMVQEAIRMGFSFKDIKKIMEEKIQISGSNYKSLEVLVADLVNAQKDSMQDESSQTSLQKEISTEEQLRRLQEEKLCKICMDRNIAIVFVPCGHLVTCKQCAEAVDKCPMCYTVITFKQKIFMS

[11] = system: XIP peptide (Xip251-270) binding; assay: XIP fragment 251-270 binding compounds – biochemical, small-molecule microarray, fluorescence 635/667 nm, 0.1 µg/mL protein, primary screen (AID 1182); details: fluorescent protein binding, 635 nm, higher = more signal, called active from +8 up or from −8 down
XIP peptide (Xip251-270) = assay: compounds binding XIP fragment 251-270 – biochemical, small-molecule microarray, fluorescence 635/667 nm, 0.5 µg/mL protein, primary screen (AID 1183); details: fluorescence 635 nm, higher = more signal
[12] = blood-stage malaria parasite viability loss – strain 3D7, DAPI fluorescence, 100 nL, primary screen (AID 1184);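 note: parasites grown inside human red blood cells in medium with human serum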; details: P. falciparum 3D7 growth, 3 d, higher = more signal
[13] = target: Homeobox protein Hox-A13 (Mus musculus) (UniProt Q62424); assay: disruptors of Hoxa13 oligonucleotide interaction – biochemical, fluorescence polarization, labeled oligonucleotide, primary screen (AID 1185); details: Hoxa13:DNA binding, 15 min, higher = more signal, called active from +8 up or from −8 down
Homeobox protein Hox-A13 (Mus musculus), sequence (Q62424 whole entry, looked up): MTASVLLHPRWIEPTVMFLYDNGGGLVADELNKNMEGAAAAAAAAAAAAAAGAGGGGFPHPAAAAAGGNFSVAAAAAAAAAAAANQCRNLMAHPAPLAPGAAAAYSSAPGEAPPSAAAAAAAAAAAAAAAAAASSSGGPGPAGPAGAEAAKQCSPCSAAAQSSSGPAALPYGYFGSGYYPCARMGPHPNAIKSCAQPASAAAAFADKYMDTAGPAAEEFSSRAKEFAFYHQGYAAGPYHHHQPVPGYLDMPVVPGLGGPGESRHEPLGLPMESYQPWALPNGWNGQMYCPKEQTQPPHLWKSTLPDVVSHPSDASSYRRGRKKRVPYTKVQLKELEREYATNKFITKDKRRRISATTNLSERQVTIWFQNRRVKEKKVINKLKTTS

[14] = blockers of DNA damage checkpoint Chk1 activation – imaging, HeLa, hydroxyurea, phospho-Chk1 antibody, percent positive cells, primary screen (AID 1186); details: hydroxyurea-induced phospho-Chk1 immunofluorescence imaging, higher = more signal
[15] = blockers of DNA damage checkpoint Chk1 activation – imaging, HeLa, hydroxyurea, phospho-Chk1 nuclear intensity, primary screen (AID 1187); details: hydroxyurea-induced phospho-Chk1 immunofluorescence imaging, higher = more signal

Which results are given for `C=C[C@H](COC(C)=O)N(Cc1ccc(OC(C)=O)c(OC)c1)S(=O)(=O)c1ccc(Br)cc1`?
z-score [1]: 0.203; z-score [2]: -0.533 (inactive); z-score [3]: 0.427 (inactive); composite z-score [4]: -1.24 (inactive); z-score [5]: -0.152 (inactive); z-score [6]: 0.318 (inactive); z-score [7]: 1.65 (inactive); z-score [8]: 2.5 (inactive); z-score [9]: 0.798; composite z-score [10]: -0.162; composite z-score [11]: 0.353 (inactive); composite z-score (XIP peptide (Xip251-270)): 0.713; z-score [12]: 0.371; z-score [13]: -5.58 (inactive); z-score [14]: -0.245 (inactive); z-score [15]: -0.314 (inactive)

For `CCCCC=C[C@@H](NC(=O)c1ccco1)c1ccccc1`, which z-score [1] is on record?
The z-score was 1.

What about the z-score [2] of the same compound?
The z-score was 1.42 (inactive).

What about the z-score [3] of the same compound?
The z-score was 0.356 (inactive).

What about the composite z-score [4] of the same compound?
Its composite z-score is 0.559 (inactive).

And the z-score [5]?
Its z-score is -0.126 (inactive).

And the z-score [6]?
Its z-score is 0.846 (inactive).

What about the z-score [7] of the same compound?
Its z-score is 0.358 (inactive).

What about the z-score [8] of the same compound?
Its z-score is 0.815 (inactive).

And the z-score [9]?
Its z-score is 0.223.

What about the composite z-score [10] of the same compound?
The composite z-score was -0.123.

And the composite z-score [11]?
The composite z-score was 0.193 (inactive).

What about the composite z-score (XIP peptide (Xip251-270)) of the same compound?
The composite z-score was 0.511.

And the z-score [12]?
Its z-score is -1.19.

And the z-score [13]?
The z-score was -0.806 (inactive).

And the z-score [14]?
Its z-score is -0.164 (inactive).

What about the z-score [15] of the same compound?
The z-score was -0.7 (inactive).

With `NC(=O)NCC#Cc1ccc2c(c1)[C@]1(C(=O)N2)[C@H](C(=O)N2CCCCCCC2)[C@H]2C(=O)O[C@H](c3ccccc3)[C@H](c3ccccc3)N2[C@@H]1c1ccc(OCCO)cc1` as the compound, how does the z-score [1] read?
Its z-score is -0.3.

What about the z-score [2] of the same compound?
Its z-score is 1.84 (inactive).

What about the z-score [3] of the same compound?
The z-score was -0.36 (inactive).

And the composite z-score [4]?
Its composite z-score is 0.835 (inactive).

What about the z-score [5] of the same compound?
Its z-score is 2.1 (inactive).

What about the z-score [6] of the same compound?
The z-score was 2.12 (inactive).

And the z-score [7]?
The z-score was 0.049 (inactive).

And the z-score [8]?
The z-score was -0.318 (inactive).

What about the z-score [9] of the same compound?
The z-score was -0.831.

And the composite z-score [10]?
The composite z-score was 0.0368.

And the composite z-score [11]?
Its composite z-score is 0.98 (inactive).

What about the composite z-score (XIP peptide (Xip251-270)) of the same compound?
Its composite z-score is 0.246.

And the z-score [12]?
The z-score was -0.922.

And the z-score [13]?
Its z-score is -15.8 (active).

What about the z-score [14] of the same compound?
Its z-score is 0.109 (inactive).

What about the z-score [15] of the same compound?
The z-score was 0.309 (inactive).

For `COc1ccc([Si](C)(C)[C@@H]2[C@@H](CC(=O)N(CCO)Cc3ccccc3)O[C@]3(C(=O)N(C)c4ccccc43)[C@H]2C)cc1`, which z-score [1] is on record?
The z-score was -1.36.

What about the z-score [2] of the same compound?
The z-score was -0.599 (inactive).

And the z-score [3]?
The z-score was -1.64 (inactive).

And the composite z-score [4]?
The composite z-score was -0.688 (inactive).

What about the z-score [5] of the same compound?
Its z-score is 0.708 (inactive).

What about the z-score [6] of the same compound?
The z-score was 0.975 (inactive).

What about the z-score [7] of the same compound?
The z-score was -0.284 (inactive).

What about the z-score [8] of the same compound?
The z-score was -0.896 (inactive).

And the z-score [9]?
The z-score was -1.49.

And the composite z-score [10]?
The composite z-score was -0.0853.

And the composite z-score [11]?
Its composite z-score is 1.74 (inactive).

What about the composite z-score (XIP peptide (Xip251-270)) of the same compound?
The composite z-score was 0.626.

And the z-score [12]?
The z-score was -1.55.

And the z-score [13]?
The z-score was -6.65 (inactive).

And the z-score [14]?
Its z-score is -0.36 (inactive).

And the z-score [15]?
Its z-score is -1.47 (inactive).

With `CCOC(=O)C[C@H]1[C@H](OC(=O)Cc2ccc3c(c2)OCO3)[C@@H](NC(=O)C2CCCCC2)c2cc(OCCCO)ccc2N1C(=O)Cc1ccc(OC)cc1` as the compound, how does the z-score [1] read?
Its z-score is -0.778.

And the z-score [2]?
The z-score was -0.815 (inactive).

And the z-score [3]?
The z-score was 0.184 (inactive).

And the composite z-score [4]?
Its composite z-score is -0.974 (inactive).

What about the z-score [5] of the same compound?
Its z-score is 0.183 (inactive).

What about the z-score [6] of the same compound?
Its z-score is -1.53 (inactive).

And the z-score [7]?
The z-score was 0.015 (inactive).

What about the z-score [8] of the same compound?
The z-score was 0.424 (inactive).

And the z-score [9]?
Its z-score is 0.283.

What about the composite z-score [10] of the same compound?
Its composite z-score is 0.0413.

What about the composite z-score [11] of the same compound?
The composite z-score was -0.219 (inactive).

And the composite z-score (XIP peptide (Xip251-270))?
The composite z-score was 0.128.

What about the z-score [12] of the same compound?
Its z-score is -0.383.

And the z-score [13]?
The z-score was -2 (inactive).

What about the z-score [14] of the same compound?
The z-score was -0.585 (inactive).

And the z-score [15]?
Its z-score is -0.868 (inactive).

Source: PubChem BioAssay
